{
  "source": "PubChem BioAssay (EPA / NIEHS)",
  "note": "Active and inactive are the calls of the source. The calls were made as follows: active = hit-call score of the fitted dose curve at least 0.9, where 1 is the maximum; inactive = score below 0.9.",
  "data": [
    {"test": "BSK_KF3CT_SRB: Viability Assessment in the BioMAP Diversity Plus: KF3CT Assay (AID 2283069);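 also: read 24 h after compound addition; fitted for both signal gain and loss against DMSO baseline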", "conditions": "primary human keratinocytes with fibroblasts", "how_it_was_run": "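Overt cytotoxicity is assessed as total protein by sulforhodamine B staining in parallel human skin co-cultures at 24 h after dosing. DMSO serves as negative control and baseline.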", "values": [
      {"compound": "O=C(O)C(Cl)(Cl)Cl", "outcome": "inactive"},
      {"compound": "Oc1cccc2cccnc12", "AC50": "2.78 µM (active)"},
      {"compound": "CC(=O)OC(c1ccccc1)C(Cl)(Cl)Cl", "note": "(centres undefined)", "outcome": "inactive"},
      {"compound": "C[C@]12CCC(=O)C[C@@H]1CC[C@@H]1[C@@H]2CC[C@]2(C)[C@@H](O)CC[C@@H]12", "outcome": "inactive"},
      {"compound": "COP(=S)(OC)Oc1ccc(Sc2ccc(OP(=S)(OC)OC)cc2)cc1", "outcome": "inactive"},
      {"compound": "C(=NC1CCCCC1)=NC1CCCCC1", "AC50": "15 µM (active)"},
      {"compound": "COc1cc(OC)nc(NC(=O)NS(=O)(=O)c2ncccc2C(=O)N(C)C)n1", "outcome": "inactive"},
      {"compound": "CC12CC1(C)C(=O)N(c1cc(Cl)cc(Cl)c1)C2=O", "note": "(centres undefined)", "outcome": "inactive"},
      {"compound": "COC(=O)c1sccc1S(=O)(=O)NC(=O)Nc1nc(C)nc(OC)n1", "outcome": "inactive"},
      {"compound": "C=C(C)C(=O)[O][Sn]([CH2]CCC)([CH2]CCC)[CH2]CCC", "AC50": "0.282 µM (active)"},
      {"compound": "CC(C)(C)c1cc(O)ccc1O", "AC50": "29.9 µM (active)"},
      {"compound": "CC(C)(c1ccccc1)c1ccc(O)c(C(C)(C)c2ccccc2)c1", "AC50": "2.33 µM (active)"},
      {"compound": "CCCCCCCCc1ccc(O)cc1", "AC50": "27.7 µM (active)"},
      {"compound": "O=C(Nc1ccc2[nH]ccc2c1)c1cc2cc(F)ccc2n1Cc1cccc(F)c1", "AC50": "5.91 µM (active)"},
      {"compound": "O=C(OC1CCCCC1)c1ccccc1C(=O)OC1CCCCC1", "outcome": "inactive"},
      {"compound": "C=CC(=O)OCCCCCC(C)C", "outcome": "inactive"},
      {"compound": "CC(C)(C)CC(C)(C)c1ccc(O)cc1", "AC50": "6.93 µM (active)"},
      {"compound": "CCNc1nc(NC(C)(C)C)nc(SC)n1", "outcome": "inactive"},
      {"compound": "CC(=O)[O][Hg][c]1ccccc1", "AC50": "0.617 µM (active)"},
      {"compound": "Nc1cccc2ccccc12", "outcome": "inactive"},
      {"compound": "ClCC(Cl)CCl", "outcome": "inactive"},
      {"compound": "CCOP(=S)(OCC)Oc1nc(Cl)c(Cl)cc1Cl", "outcome": "inactive"},
      {"compound": "CCOP(=S)(OCC)SCSP(=S)(OCC)OCC", "outcome": "inactive"},
      {"compound": "CCOP(=S)(OCC)SCCS(=O)(=O)CC", "outcome": "inactive"},
      {"compound": "CCOP(=S)(OCC)Oc1ccc(S(C)=O)cc1", "note": "(centres undefined)", "outcome": "inactive"},
      {"compound": "COC[C@H](C)N(C(=O)CCl)c1c(C)csc1C", "outcome": "inactive"},
      {"compound": "ClC(Cl)=C(Cl)C(Cl)=C(Cl)Cl", "AC50": "34.1 µM (active)"},
      {"compound": "COC(=O)Cc1ccccc1", "outcome": "inactive"},
      {"compound": "O=[N+]([O-])c1ccc(O)c([N+](=O)[O-])c1", "outcome": "inactive"},
      {"compound": "Nc1ncc([N+](=O)[O-])s1", "outcome": "inactive"},
      {"compound": "NC(=S)Nc1ccccc1", "outcome": "inactive"},
      {"compound": "CCC(C)(C)c1ccc(O)c(C(C)(C)CC)c1", "AC50": "7.84 µM (active)"},
      {"compound": "O=C(O)CCC(F)(C(F)(F)F)C(F)(F)F", "outcome": "inactive"},
      {"compound": "CCCCC(CC)CO[N+](=O)[O-]", "note": "(centres undefined)", "AC50": "36.4 µM (active)"}
    ]}
  ]
}
